Source: PubChem
Shown is part of a subset that was picked to be rich in hits.
HT1080-NT tox – qHTS for induction of synthetic lethality in tumor cells producing 2HG: qHTS for the HT-1080-NT fibrosarcoma cell line; Potency, µM (titrated, usually from 46.1 µM), actives largely listed as cytotoxic; HT-1080-NT fibrosarcoma viability, CellTiter-Glo ATP luminescence, 48 h; AID 686970, 2013; 360,000 tested, 1.6% active;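 further: NT is the 2HG producing partner of a matched IDH1 knockdown line; nearly all actives have a fitted effect of over 55% in size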
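HT-1080-NT fibrosarcoma cells (2HG-overproducing), 750 cells/well in RPMI with 5% FBS, dosed after 2 h and incubated 48 h at 37C. CellTiter-Glo luminescence normalized to DMSO and no-cell wells; concentration-response curves fitted and classed.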
HT1080 IDH1KD tx – qHTS for induction of synthetic lethality in tumor cells producing 2HG: qHTS for the HT-1080-IDH1KD cell line; HT-1080 IDH1 knockdown viability, ATP luminescence, 48 h; Potency, µM (doses to about 46.1 µM), actives largely listed as cytotoxic; 360,000 tested, 2% active; AID 686971, 2013
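In this qHTS, HT-1080 cells depleted of IDH1 are exposed for 48 h at 37 °C to compound titrations. Toxicity is scored from CellTiter-Glo luminescence, with DMSO as full viability and medium alone as none.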
TDP1 cell noCPT – qHTS for Inhibitors of human tyrosyl-DNA phosphodiesterase 1 (TDP1): qHTS in cells in absence of CPT; DT40 Tdp1-/- hTDP1 cells, no CPT, ATP luminescence, 48 h; Potency, µM (doses to about 46.2 µM), most hits filed as inhibitors; 420,000 tested, 15% active; further: nearly all actives have a fitted effect of over 55% in size
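Camptothecin absent (DMSO only). Human TDP1-complemented DT40 knockout cells, 400 cells/well, 37 °C for minimum 48 hr; ATP measured via CellTiter-Glo, 30 min dark incubation, luminescence.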
DT40 TDP1 CPT – qHTS for Inhibitors of human tyrosyl-DNA phosphodiesterase 1 (TDP1): qHTS in cells in presence of CPT; Potency, µM (series often up to 46.2 µM), actives largely listed as inhibitors; 420,000 tested, 12% active; chicken DT40 Tdp1-/-;hTDP1 cells + 20 nM CPT, ATP luminescence, 48 h; further: nearly all actives have a fitted effect of over 55% in size
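Chicken DT40 Tdp1-/- cells complemented with human TDP1, 400 cells/well, exposed to compounds plus 20 nM camptothecin for at least 48 h at 37 C; viability read as ATP content by CellTiter-Glo luminescence.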
IL-1B inflam inh – qHTS for Inhibitors of Inflammasome Signaling: IL-1-beta AlphaLISA Primary Screen; THP-1 LPS/ATP IL-1B secretion, AlphaLISA, 16 h; hits give low values; activity change, % at 57.5 µM; 360,000 tested, 4.7% active; AID 743279, 2014; in the data active means activity change below about -50%; inconclusive means mostly about -30% to -49%
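Secreted IL-1B measured by AlphaLISA bead assay after 16 h compound exposure of THP-1 cells; compounds (final up to 57.5 uM) added 1 h before LPS (250 ng/mL) and ATP (1.25 mM) stimulation; lower signal means less secretion.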
ALOX12 inh – Primary qHTS assay for inhibitors of human arachidonate 12S-lipoxygenase (ALOX12): Round 2. Polyunsaturated fatty acid lipoxygenase ALOX12 (Homo sapiens), P18054. purified 12hLO, xylenol orange hydroperoxide absorbance. Potency, µM (highest dose often 108 µM), most hits filed as inhibitors. 580,000 tested, 1.1% active
Target sequence (P18054 whole entry, looked up): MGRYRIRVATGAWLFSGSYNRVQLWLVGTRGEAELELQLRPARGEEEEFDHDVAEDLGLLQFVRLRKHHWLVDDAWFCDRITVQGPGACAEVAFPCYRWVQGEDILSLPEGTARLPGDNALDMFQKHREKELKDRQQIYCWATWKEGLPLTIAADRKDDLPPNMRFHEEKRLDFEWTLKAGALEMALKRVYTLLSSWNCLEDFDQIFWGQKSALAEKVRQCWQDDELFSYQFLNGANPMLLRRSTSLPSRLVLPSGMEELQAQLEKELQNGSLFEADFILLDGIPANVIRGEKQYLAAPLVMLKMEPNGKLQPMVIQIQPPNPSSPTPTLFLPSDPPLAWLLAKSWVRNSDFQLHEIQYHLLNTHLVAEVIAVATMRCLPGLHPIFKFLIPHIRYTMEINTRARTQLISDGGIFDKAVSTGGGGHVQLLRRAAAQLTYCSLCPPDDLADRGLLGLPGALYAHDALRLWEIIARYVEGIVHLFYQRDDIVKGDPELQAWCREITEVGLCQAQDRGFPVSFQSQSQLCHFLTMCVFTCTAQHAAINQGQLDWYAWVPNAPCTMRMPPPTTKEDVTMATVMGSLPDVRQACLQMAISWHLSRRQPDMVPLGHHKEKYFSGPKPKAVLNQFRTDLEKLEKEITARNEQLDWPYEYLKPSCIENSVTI
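Hydroperoxide product was detected by ferrous iron/xylenol orange as the 573 to 405 nm absorbance ratio. Arachidonic acid at 40 uM (final) was turned over for 30 min at room temperature by 150 nM human 12hLO, pH 7.0 Hepes buffer, after 15 min compound preincubation.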
Numbers stand for hits; 0 = inactive; ? = inconclusive; - = no result given; [ ] = another dose, or the depositor's remark. Unless noted, the call rests on the fitted dose curve; in most records, active means well fitted curve in the direction sought with a large enough effect; inconclusive means small, poorly fitted or top-dose-only effect, or another doubt; inactive means no such curve, though single readings can be large; an effect the other way counts as inactive or inconclusive.

SMILES	HT1080-NT tox	HT1080 IDH1KD tx	TDP1 cell noCPT	DT40 TDP1 CPT	IL-1B inflam inh	ALOX12 inh
CC(=O)COc1ccc2c3c(c(=O)oc2c1C)CCCCC3	0	0	?	15µM	0	0
CCCCNC(=O)C[C@@H]1C[C@@]2(C(=O)OCC)CCC=C2N(Cc2ccccc2)C1=O	0	0	0	0	0	0
CC1CC(=Cc2ccc(N)cc2)C(=O)O1 (stereo not drawn)	0	0	0	0	0	0
N#CC(C#N)=C1c2cc(S(=O)(=O)NCCO)ccc2-c2ccc(S(=O)(=O)NCCO)cc21	0	0	?	13µM	?	?
COC(=O)c1cc(NC(=S)NCc2ccc(Cl)cc2)cc(C(=O)OC)c1	?	?	?	16µM	0	45µM
COc1ccc(CNC(=O)c2csc(N3CCN(CCc4ccccc4)C3=O)n2)cc1OC	-	-	-	-	-	0
O=c1[nH]nc2n1CCN(Cc1ccc(F)c(F)c1)CC2	-	-	-	-	-	0
CCOC(=O)/C(=C/c1ccc(OC(=O)c2ccccc2)cc1)C(C)=O	0	0	?	18µM	0	?
Cc1cc(C)cc(NC(=O)C(C)Sc2ccccc2)c1 (stereo not drawn)	-	-	-	-	-	0
O=C(CSc1cn(CC(=O)N2CCCCC2)c2ccccc12)Nc1ccccc1F	-	-	?	?	-	0
COC(=O)c1ccccc1NC(=O)Cn1nc(C(F)(F)F)c2c1CCCC2	-	-	7.3µM	23µM	-	0
Cc1oc(-c2ccccc2)nc1C(=O)NCc1ccccc1	-	-	-	-	-	17.8µM
COCCc1nn2c(=O)cc(COC(=O)COc3ccccc3C)nc2s1	-	-	0	0	-	0
Cc1ccc(S(=O)(=O)N2CCN(c3nc(-c4cccs4)nc4ccccc34)CC2)c(C)c1	0	0	?	?	-	-
CCCOc1ccccc1/C=C1\SC(N2CCCCC2)=NC1=O	?	?	5.8µM	?	-60.8	0
CCCCc1c(-c2ccccc2OC)ncn1CCc1cccc(F)c1	21µM	18µM	21µM	16µM	0	0
NC(=O)N=Nc1c2[nH]c3ccccc3nc-2c2ccccc12	0	0	8.2µM	16µM	-89	0
CCn1nc(C)cc1C(=O)N1CCc2c([nH]c3ccccc23)C1c1cc(F)ccc1F (stereo not drawn)	?	23µM	?	?	?	0
O=c1c2c(-c3cccs3)csc2ncn1-c1ccccc1	0	0	?	0	0	0
COc1ccc(Cl)cc1NC(=O)Cn1c(=O)c(-c2ccccc2NC(C)=O)nc2ccccc21	-	-	15µM	13µM	-	0
Cc1nc2ncccn2c1-c1csc(Nc2ccc(N(C)C)cc2)n1	?	?	0.018µM	0.0052µM	?	?
CN(/N=C/c1cc(Cl)cc(Cl)c1O)C(=S)NC(C)(C)C	?	0	16.4µM	?	0	0
O=C(CNC(=O)c1ccccn1)N=Nc1c(O)[nH]c2ccccc12	0	0	15µM	?	0	?
COc1ccc(CCNC(=O)c2ccc(S(=O)(=O)N(C)c3ccccc3)cc2)cc1OC	0	0	23.1µM	?	0	0
N#CC1=C(Nc2ccccc2)SC=C(c2ccc(Cl)c(Cl)c2)N=C1N1CCOCC1	0	0	?	13µM	-80	0
SMILES	HT1080-NT tox	HT1080 IDH1KD tx	TDP1 cell noCPT	DT40 TDP1 CPT	IL-1B inflam inh	ALOX12 inh
Cc1ccc(CN2CCN(CC(=O)N=Nc3c(O)[nH]c4ccccc34)CC2)cc1	0	0	15µM	?	0	0
C#Cc1ccc([C@@H]2C=C(C(=O)NCc3nc4ccccc4[nH]3)O[C@H](OCC)[C@H]2CCCO)cc1	0	0	?	?	0	0
CCN(Cc1ccccc1)C(=O)CSc1ncnc2ccccc12	-	-	-	-	-	0
CN(C)C[C@@H]1CN(S(C)(=O)=O)C[C@H]1NC(=O)c1cc2ccccc2[nH]1	-	-	-	-	-	0
COc1ccc(N2C(=O)c3ccc(C(=O)OC(C)C)cc3C2=O)cc1	0	0	5.8µM	6.5µM	0	0
CC(=O)Nc1ccc(Cl)cc1C(=O)c1ccc[nH]1	0	0	0	0	0	0
Cc1ccc(-c2ocnc2C(=O)Nc2ccc(C(C)C)cc2)s1	-	-	-	-	-	0
CCCc1cc(=O)oc2cc(OCC(=O)NC3CC(C)(C)NC(C)(C)C3)ccc12	0	0	0	0	0	0
CC(C)N1C[C@H](O)C[C@H]1c1nnc2n1CCN(C(=O)CN1CCCC1=O)CC2	-	-	-	-	-	0
O=C1CCCN2N=C(SCC(=O)Nc3ccc(Cl)cc3)SC2=N1	0	0	0	0	0	0
CC(C)CC1Nc2ncnc(N3CCN(c4ccccn4)CC3)c2N(Cc2ccc(Br)cc2)C1=O (stereo not drawn)	0	?	?	?	?	0
CCOC(=O)COc1ccc(Br)cc1/C=C\c1[nH]c(=O)[nH]c(=O)c1[N+](=O)[O-]	0	0	23µM	23µM	0	0
COc1cccc(C(=O)NCc2cn3ccccc3n2)c1	-	-	0	0	-	0
COc1ccc(CCNC(=O)C(=O)c2cn(CC(=O)N3CCCC3)c3ccccc23)cc1	0	0	21µM	0	0	0
Cc1cccc(-c2ocnc2C(=O)Nc2ccc(C)cc2C)c1	-	-	-	-	-	0
COc1ccccc1C1CC(c2ccc(Br)cc2)=NN1C(=O)c1cccnc1 (stereo not drawn)	?	14.6µM	16.4µM	16.4µM	-51.6	0
CN(C)CC(C)(O)c1ccc2c(c1)CN(Cc1cnn(-c3ccccc3)c1)CCO2 (stereo not drawn)	-	-	0	0[9.04 µM]	-	0
COc1ccc(C(=O)Nc2ccnn2C2CCN(C(C)=O)CC2)cc1	-	-	-	-	-	0
CCCc1ccc(O)c(N=Cc2cc(Br)cc(OCC)c2O)c1	?	23µM	2.6µM	3.7µM	0	?
Cc1ccc(NC(=O)c2cc(S(=O)(=O)Nc3ccc(C)cc3)cs2)cc1	0	0	23µM	23µM	-78	?
CCOC(=O)CSc1c(-c2ccc(Cl)cc2)[nH]c2ccccc12	?	0	?	?	0	0
COc1ccc(-c2cc(N3CCC(NC(=O)c4cc(Cl)ccc4F)C3)n[nH]2)cc1 (stereo not drawn)	-	-	-	-	-	0
CCOc1ccc(N2C(=O)C3=C(C(c4ccc(Cl)cc4)=NCCN3)C2c2cccnc2)cc1 (stereo not drawn)	?	15µM	?	?	0	0
CCOc1ccc(CN(C)C(=O)CCl)cc1	?	?	2.9µM	2.9µM	-102	0
